# TMEM16A inh: blocks the mouse calcium-activated chloride channel TMEM16A. Q8BHY3. HEK293 TMEM16A/YFP iodide influx fluorescence, ionomycin. normalized B-score (activity score, 25-100; higher = stronger inhibition) at 10 µM. actives 1.2% (n = 310,000);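 active = ratio plate-corrected score three or more library SD toward inhibition, starting fluorescence score within five deviations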;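 note: score derived from kinetic fluorescence span divided by baseline fluorescence per well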
# ANO1 activ: mouse TMEM16A channel activation, primary screen | B-score at 10 µM | HEK293 TMEM16A/YFP-H148Q/I152L, iodide quench fluorescence; active compounds read low | actives 0.3% (n = 340,000);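 active = fluorescence-ratio B-score plate-corrected deviation score at least 3 library SD below zero, with starting fluorescence score within 5 deviations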;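 note: channel opened by trigger with iodide after compound preincubation; score built on the fluorescence ratio of max minus min over baseline; more negative score means more quench and so TMEM16A activation or potentiation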
# 697 NFkB inh: lowers PMA/ionomycin-induced NF-kB signal in 697 B cells; 697 B-cell NF-kB luciferase reporter, 16 h; inhibition, % at 4 µM; actives 0.33% (n = 330,000); AID 435022; in the data active = inhibition above about 35%
# Jurkat NFkB inh: inhibitors of the PMA/ionomycin-induced NF-kB reporter in Jurkat cells; PMA/ionomycin-induced NF-kB luciferase reporter, luminescence; inhibition, % at 4 µM; actives 0.53% (n = 330,000); AID 435003; in the data active = inhibition above about 50%
# aSyn 5UTR inh: MLPCN primary screen, SNCA 5' untranslated region; alpha-synuclein 5'UTR reporter, inhibitor activity; inhibition, % (tested at 7.5 µM); actives 0.82% (n = 300,000); AID 1813; in the data active = inhibition above about 60%;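 note: H4 neuroglioblastoma cells stably carrying SNCA 5'UTR luciferase fusion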
# KLF5 inh: suppresses KLF5 promoter-driven expression; DLD-1 KLF5 promoter-luciferase reporter, luminescence; inhibition, % at 5 µM; actives 0.23% (n = 290,000);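 active = inhibition above a per-plate limit of that plate's mean compound inhibition plus 3 SD, cut at about 60% in these data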;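 note: higher means less KLF5 promoter-driven luciferase light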
# TMEM16A reconf: reconfirmed blocker of mouse TMEM16A calcium-activated chloride channel; shares compounds with TMEM16A inh; HEK293 TMEM16A/YFP-H148Q, iodide quench fluorescence; ionomycin added to raise cell calcium; inhibition, % at 10 µM; actives 39% (n = 2,300); AID 652189;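 active = mean duplicate percent inhibition, scaled so buffer wells are 0 and the reference blocker 100, over three buffer SD above buffer mean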
# TMEM16A Ca cntr: calcium mobilization counter-screen hit for TMEM16A inhibitor series. calcium response (% of ionomycin), % at 10 µM. actives 2% (n = 2,300). AID 652231. TMEM16A/YFP HEK293, Fluo4 calcium mobilization. shares compounds with TMEM16A inh;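 active = duplicate-averaged calcium signal over 20% of the ionomycin maximum, relative to buffer baseline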;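 note: each well's signal is peak minus trough fluorescence divided by its pre-addition baseline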
# YFP-HEK293 quench: acts in parental YFP-HEK293 cells lacking TMEM16A, counter-screen; shares compounds with TMEM16A inh; iodide YFP quench, ionomycin; YFP ratio F(max-min)/F0 at 10 µM; 2,300 tested, under 10 active;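 active = yellow fluorescent protein signal ratio exceeding the buffer control mean by over 5 SD of those controls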;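 note: ratio is mean of duplicate wells from kinetic YFP trace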
# ClC-1 rat inh: selectivity of TMEM16A inhibitors: inhibition of rat ClC-1 chloride channel; shares compounds with TMEM16A inh; CHO ClC-1-YFP, iodide influx fluorescence quench; iodide control reads 0, buffer control 100; ratio percent, % at 10 µM; AID 652236; 2,300 tested, under 10 active;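 active = duplicate-mean ratio percent above the mean of iodide-only control wells, which defines zero, plus 5 of their SD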;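 note: higher percent means stronger block of ClC-1 iodide influx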
# Hits are given with their value; – = inactive; · = not tested or not shown. In the library only some 2.5% were active in any assay of this set; here they are far more common.
SMILES,TMEM16A inh,ANO1 activ,697 NFkB inh,Jurkat NFkB inh,aSyn 5UTR inh,KLF5 inh,TMEM16A reconf,TMEM16A Ca cntr,YFP-HEK293 quench,ClC-1 rat inh
O=C(COc1ccc(Cl)cc1Cl)N(C1CCCCC1)C1CCS(=O)(=O)C1 (configuration not stated),·,–,–,–,·,·,·,·,·,·
COc1ccccc1-c1c(C)nn2c(N3CCCCCC3)cc(C)nc12,100,–,–,–,–,–,34%,–,–,–
Cc1nn(-c2nc(-c3ccco3)cc(C(F)(F)F)n2)c(C)c1Br,25,–,–,–,–,–,–,–,–,–
c1ccc(-c2noc(-c3ccccc3-c3ccccc3)n2)cc1,–,–,–,–,–,–,·,·,·,·
COc1cc2c(cc1NC(=O)CCCCCN1C(=O)CCC1=O)oc1ccccc12,25,–,–,–,–,–,–,–,–,–
CCCn1c2ccccc2c2nnc(SCC(=O)Nc3ncccn3)nc21,100,–,–,–,–,–,–,–,–,–
Cc1ccc(NCC(=O)Nc2cccc(F)c2)cc1S(=O)(=O)N1CCCCCC1,100,–,–,–,–,–,34.0%,–,–,–
COc1cccc(CNCCc2c[nH]c3ccccc23)c1OCc1ccccc1,25,–,–,–,–,–,54.0%,–,–,–
COc1cccc(/C=C2/CN(C)CC3=C2OC(N)=C(C#N)C3c2cccc(OC)c2)c1 (configuration not stated),–,–,–,–,–,–,–,–,–,–
COc1ccccc1N1CCN(C(c2ccccc2Cl)c2nnnn2C(C)(C)C)CC1 (configuration not stated),100,–,–,–,·,–,25%,–,–,–
COc1ccc(C(C)=O)cc1CSc1nnnn1-c1ccc(O)cc1,–,–,–,–,–,–,·,·,·,·
O=C(O)C(Cc1ccccc1)N1C(=O)/C(=C/c2ccccc2)SC1=S (configuration not stated),–,–,–,–,–,–,·,·,·,·
Cc1ccccc1-n1cnc2cc(NCc3cccs3)ccc21,–,–,–,–,–,–,·,·,·,·
CC(OC(=O)c1ccc(NC(=O)CC#N)cc1)C(=O)Nc1nc(-c2ccccc2)cs1 (configuration not stated),100,–,–,–,–,·,22%,–,–,–
C=C(C)COc1ccc2c(C)c(C)c(=O)oc2c1OCC(=C)C,–,–,–,–,–,–,·,·,·,·
CCN(c1ccccc1)S(=O)(=O)c1cc(C(=O)Nc2cccc(Cl)c2)ccc1F,100,–,–,–,–,–,–,–,–,–
Cc1ccc(NC(=O)COc2coc(CN3CCN(Cc4ccccc4)CC3)cc2=O)cc1,25,–,–,–,–,·,–,–,–,–
CCCC1(C(=O)O)NC(c2ccccc2O)C2C(=O)N(Cc3ccccc3)C(=O)C21 (configuration not stated),100,–,–,–,–,–,–,–,–,–
c1ccc(-c2nc(-c3ccccn3)no2)cc1,–,–,–,–,–,–,·,·,·,·
CCOC(=O)C1(CCOc2ccccc2)CCN(Cc2cccc(F)c2)CC1,–,–,–,–,–,–,·,·,·,·
O=C(OCc1ccc(Cl)cc1)c1ccccc1C(=O)c1ccccc1,100,–,–,–,–,–,–,–,–,–
COc1cc(SC)ccc1C(=O)N(CC(=O)Nc1ccccc1Br)Cc1ccco1,–,–,–,–,–,·,·,·,·,·
N#CCc1ccc(NS(=O)(=O)c2ccc(C3CCCCC3)cc2)cc1,25,–,·,·,–,–,34%,–,–,–
Cc1sc2nc(CN(C(=O)c3cccs3)C3CCCC3)[nH]c(=O)c2c1C,–,–,–,–,–,–,·,·,·,·
CC1CCCN(C(=O)C(C)Sc2nc(-c3ccccc3)cc(C(F)(F)F)n2)C1 (configuration not stated),100,–,–,–,–,–,–,–,–,–
SMILES,TMEM16A inh,ANO1 activ,697 NFkB inh,Jurkat NFkB inh,aSyn 5UTR inh,KLF5 inh,TMEM16A reconf,TMEM16A Ca cntr,YFP-HEK293 quench,ClC-1 rat inh
COc1ccc(-c2ccc3oc(-c4ccc(OC)cc4)c(-c4ccc(OC)cc4)c3c2)cc1,–,–,–,–,–,·,·,·,·,·
Cc1noc(C)c1CSCC(=O)Nc1cc(S(=O)(=O)N2CCOCC2)ccc1OC(C)C,–,–,–,–,–,·,·,·,·,·
CCOC(=O)C(CSCc1ccccc1)NC(=O)OC(C)(C)C (configuration not stated),–,–,–,–,–,–,·,·,·,·
CC[n+]1c(/C=C2/C=C(C)CC(C)(C)C2)sc2ccc(OC)cc21,25,–,–,–,–,–,56%,–,–,–
O=C(Nc1ccc2oc(-c3ccccc3F)nc2c1)c1ccc2c(c1)OCCO2,100,–,–,–,–,–,17%,–,–,–
CCCCn1c(SCC(=O)N2CCCC2)nnc1-c1ccccc1,100,–,–,–,–,–,–,–,–,–
Clc1ccc(N2CCN(c3cnc4ccccc4n3)CC2)cc1,–,–,–,–,–,–,·,·,·,·
COc1ccc2cc(C#N)c(SCC(=O)N3CC(=O)Nc4ccccc43)nc2c1,–,–,–,–,–,–,·,·,·,·
CCn1c(=O)c2cc(C(=O)N3CCOCC3)sc2c2ccccc21,–,–,–,–,–,–,·,·,·,·
CCC(C)N(C(=O)c1csnn1)C(C(=O)NC(C)(C)C)c1ccccc1 (configuration not stated),–,·,–,–,–,–,–,–,–,–
CCn1c(SCC(=O)Nc2nc(-c3ccccc3)cs2)nnc1-c1ccccc1,–,–,–,–,–,–,·,·,·,·
O=C(O)COc1ccccc1/C=C1\SC(=S)N(NC(=O)c2ccccc2O)C1=O,–,–,–,–,–,·,–,–,–,–
CSc1ccc(C(=O)C2CCCN(C(=O)CCc3c(C)nn(C)c3C)C2)cc1 (configuration not stated),25,–,–,–,–,–,–,–,–,–
Cc1cc(C(=O)OC(C)C(=O)Nc2nc(-c3ccccc3)cs2)c(C)o1 (configuration not stated),25,–,–,–,–,–,–,–,–,–
COc1ccc(CCNC(=O)COC(=O)c2cc(S(=O)(=O)N3CCCC3)ccc2O)cc1,·,–,–,–,·,·,·,·,·,·

# Assay outcomes: PubChem BioAssay, several laboratories
